Shown are actives, neighbours in structure and some others; about 15% of the full set was active somewhere.
12-LOX inh: Primary qHTS assay for inhibitors of human arachidonate 12S-lipoxygenase (ALOX12): Round 2; AID 1671190, 2021; 580,000 compounds, 1.1% hits; Polyunsaturated fatty acid lipoxygenase ALOX12 (Homo sapiens), P18054; purified 12hLO, xylenol orange hydroperoxide absorbance; Potency, µM (series often up to 108 µM), for inactives: at the top dose activity change, negative = inhibition, most hits filed as inhibitors
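Purified human 12hLO at 150 nM in 25 mM Hepes, 0.01% Triton X-100, pH 7.0, preincubated 15 min at room temperature with compound. Reaction started with 40 uM arachidonic acid, 30 min at room temperature. Hydroperoxide measured by Fe-xylenol orange, 573/405 nm absorbance ratio.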
Gal4-VP16 FLuc: VP16 counterscreen qHTS for inhibitors of ROR gamma transcriptional activity | Drosophila S2 Gal4-VP16 UAS-luciferase, luminescence, 20 h | Potency, µM (top dose mostly 53.6 µM), for the others: top-dose activity, negative = inhibition, actives largely listed as inhibitors | 310,000 compounds, 3.5% hits | AID 2546, 2010;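 further: Gal4-VP16 expression switched on by copper sulfate through the metallothionein promoter; nearly all actives have a fitted effect of over 50% in size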
ELG1 repair inh: qHTS screen for small molecules that inhibit ELG1-dependent DNA repair in human embryonic kidney (HEK293T) cells expressing luciferase-tagged ELG1; HEK293T ELG1-luciferase reporter, luminescence, 16 h; DNA damage induced by 5-fluorouridine; AID 504467, 2011; 330,000 compounds, 2.3% hits; Potency, µM (doses to about 46.1 µM), for inactives: at the top dose activity change, negative = inhibition, usual class: inhibitors; further: nearly all actives have a fitted effect of over 55% in size
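Step one: seed 2,000 cells per well. Step two: pin-transfer compound or DMSO alongside 5-fluorouridine. Step three: incubate 16 hr, 37 °C, 5% CO2. Step four: add ONE-Glo, wait 30 min, read luminescence.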
RORg inh: qHTS for inhibitors of ROR gamma transcriptional activity | Nuclear receptor ROR-gamma (Mus musculus), P51450 | Drosophila S2 Gal4-RORgamma UAS-luciferase reporter, 20 h | Potency, µM (series often up to 53.6 µM), for the others: at the highest dose activity change, negative = inhibition, usual class: inhibitors | 310,000 compounds, 5.4% hits | AID 2551, 2010; further: nearly all actives have a fitted effect of over 60% in size
Target sequence (P51450 whole entry, looked up, the tested form may be a part): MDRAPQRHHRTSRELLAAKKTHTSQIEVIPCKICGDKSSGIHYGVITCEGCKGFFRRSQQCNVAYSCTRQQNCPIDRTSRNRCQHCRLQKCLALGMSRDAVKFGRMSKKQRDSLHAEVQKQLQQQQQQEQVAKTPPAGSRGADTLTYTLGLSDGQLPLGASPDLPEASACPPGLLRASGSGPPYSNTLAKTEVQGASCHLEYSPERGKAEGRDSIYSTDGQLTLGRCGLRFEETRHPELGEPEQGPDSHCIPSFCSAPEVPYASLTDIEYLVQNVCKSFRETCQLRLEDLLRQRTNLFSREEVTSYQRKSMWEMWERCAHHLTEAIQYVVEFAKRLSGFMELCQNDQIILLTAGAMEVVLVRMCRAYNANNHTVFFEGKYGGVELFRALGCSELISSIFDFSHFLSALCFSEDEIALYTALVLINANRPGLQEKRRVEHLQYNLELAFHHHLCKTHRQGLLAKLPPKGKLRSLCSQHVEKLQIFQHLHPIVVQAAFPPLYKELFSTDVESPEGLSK
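Stably transfected Drosophila Schneider cells are the test system, with ROR gamma fused to Gal4 and luciferase under UAS control; luminescence is read after 20 hr of 700 uM copper sulfate induction at ambient temperature.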
DT40 TDP1 no CPT: qHTS for Inhibitors of human tyrosyl-DNA phosphodiesterase 1 (TDP1): qHTS in cells in absence of CPT | Potency, µM (top dose mostly 46.2 µM), without a hit: top-dose activity change, negative = growth inhibition, hits mostly inhibitors | 420,000 compounds, 15% hits | DT40 Tdp1-/- hTDP1 cells, no CPT, ATP luminescence, 48 h; further: nearly all actives have a fitted effect of over 55% in size
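Readout: luminescence from CellTiter-Glo after 30 min in the dark at RT. Cells: DT40 Tdp1-/- with stable hTDP1, 400/well. Exposure: compounds alone, ≥48 hr, 37 °C.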
DT40 TDP1 CPT: qHTS for Inhibitors of human tyrosyl-DNA phosphodiesterase 1 (TDP1): qHTS in cells in presence of CPT. chicken DT40 Tdp1-/-;hTDP1 cells + 20 nM CPT, ATP luminescence, 48 h. Potency, µM (highest dose often 46.2 µM), for the others: top-dose activity change, negative = growth inhibition, usual class: inhibitors. 420,000 compounds, 12% hits. AID 686979, 2013; further: nearly all actives have a fitted effect of over 55% in size
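Chicken DT40 Tdp1-/- cells complemented with human TDP1, 400 cells/well, exposed to compounds plus 20 nM camptothecin for at least 48 h at 37 C; viability read as ATP content by CellTiter-Glo luminescence.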
* = called active by the depositor; i = inactive; ? = inconclusive; / = no result given; ! = not confirmed by another sample; [ ] = remark or other dose. The call rests on the fitted dose curve; in most records, active means well fitted curve in the direction sought with a large enough effect; inconclusive means small, poorly fitted or top-dose-only effect, or another doubt; inactive means no such curve, though single readings can be large; an effect the other way counts as inactive or inconclusive. On the % scale 0 is the no-effect control and ±100 the full control effect; potency means the concentration at half of the fitted maximal effect.

SMILES | 12-LOX inh | Gal4-VP16 FLuc | ELG1 repair inh | RORg inh | DT40 TDP1 no CPT | DT40 TDP1 CPT
CN(c1ccccc1)S(=O)(=O)c1ccc(Cl)c(C(=O)Nc2ccccc2N2CCOCC2)c1 | -2% | / | ? | / | 7.3µM* | 8.2µM*
CC(C)Oc1ccc(C(=O)OCC(=O)NC2CCCCCC2)cc1 | 22% | / | -5% | / | 16µM* | ?
CCCOc1ccc(F)cc1-c1cc(C(=O)NCc2ccccc2)[nH]n1 | 1% | / | / | / | ? | ?
COc1ccc(C(=O)NCC(=O)N2CCNC(=O)C2)cc1OC | -15% | 1% | ? | -10% | 1% | 2%
CCc1ccc2c(c1)C(=O)c1ccccc1C2=O | -16% | 6% | ? | 4% | 7% | 14%
CC(=O)O[C@]1(C(C)=O)CC[C@H]2[C@@H]3C[C@H](C)C4=CC(=O)CC[C@]4(C)[C@H]3CC[C@@]21C | 1% | -6% | -4% | -34% | 16µM*! | 18µM*
Cc1ccc(Cl)cc1N1CCN(C(=O)C2CCN(S(C)(=O)=O)CC2)CC1 | 1% | 2% | -11% | -2% | 5.8µM* | ?
CC(C)(C)n1nc(-c2ccc(F)cc2)c2c(N)ncnc21 | 142% | 0% | 21% | -37% | 16µM* | 23µM*
O=C(Nc1ncc(Cc2cccc(Cl)c2)s1)c1cccs1 | 8% | 16µM* | ? | 7.1µM* | ? | ?
Cc1cc([N+](=O)[O-])nn1CC(=O)NCCCN1CCOCC1 | -6% | 2% | 1% | -10% | 14% | -1%
C=CCc1ccccc1OCC(O)CN1CCN(c2ccc(C)cc2)CC1 (stereo not drawn) | 0.56µM* | ? | -5% | -21% | ? | ?
C[C@H]1CN([C@@H](C)CO)C(=O)Cc2cc(NC(=O)CCC(F)(F)F)ccc2O[C@H]1CN(C)S(=O)(=O)c1ccc(F)cc1 | -26% | / | -2% | / | 6.5µM* | 7.3µM*
COc1ccc(NS(=O)(=O)c2cc(N)ccc2N2CCCC2)cc1 | 5% | / | -22% | / | ? | ?
CCN(CC)CCn1c2ccccc2c2cnc(N=CN(C)C)c(C#N)c21 | i | -20% | -14% | -25% | 16µM* | 16µM*
CC(C(=O)Nc1ccc(S(=O)(=O)N2CCCC2)cc1)N(C)CC(=O)Nc1cccc(F)c1 (stereo not drawn) | -9% | / | -11% | / | ? | ?
COCCNC(=O)CCn1c(=O)oc2ccccc21 | 10% | 1% | 16% | 2% | -15% | -7%
O=C(OCC(=O)c1ccc[nH]1)c1ccccc1 | 10% | 3% | ? | 15% | 0% | 0%
CC(OC(=O)c1ccc(C#N)cc1)C(=O)C12CC3CC(CC(C3)C1)C2 (stereo not drawn) | -47% | / | / | / | / | /
CCOCCn1ccc2c(OCC(=O)Nc3ccc(C(N)=O)cc3)cccc2c1=O | -12% | / | / | / | 15µM* | ?
Cc1cccc(NC(=O)c2ccc[n+]([O-])c2)n1 | 7% | / | / | / | / | /
C/C(=N\O)c1ccn(S(=O)(=O)c2ccc(Cl)cc2)c1 | 47% | -6% | -10% | -8% | 26µM* | ?
O=C(NCc1cc(F)ccc1F)C1CN(S(=O)(=O)c2cccnc2)CC12CCCCC2 (stereo not drawn) | 16% | / | / | / | / | /
Cc1cccc(C)c1NC(=S)Nc1ccccc1C(=O)NCc1ccco1 | -16% | -27% | 11% | ? | -19% | -1%
Cc1ccc(NC(=O)c2nc(S(C)(=O)=O)ncc2N(Cc2ccco2)Cc2ccccc2F)c(C)c1 | -14% | / | / | / | 9.2µM* | 12µM*
COc1cccc(N2CCN(C(=O)c3ccc(CS(=O)c4ccc(C)cc4)o3)CC2)c1 (stereo not drawn) | -21% | 0% | 10% | -10% | 0.52µM* | 0.58µM*
SMILES | 12-LOX inh | Gal4-VP16 FLuc | ELG1 repair inh | RORg inh | DT40 TDP1 no CPT | DT40 TDP1 CPT
CC(OC(=O)c1cc2ccccc2cc1O)C(=O)Nc1ccc(S(N)(=O)=O)cc1 (stereo not drawn) | -15% | 1% | -7% | 11% | -23% | -12%
CC1CCc2sc(C(=O)OCC(=O)N3CCC(c4ccccc4)=N3)cc2C1 (stereo not drawn) | 21% | / | / | / | / | /
O=C(N/N=C/c1cccc(Oc2ccc([N+](=O)[O-])cc2[N+](=O)[O-])c1)c1cncc(Br)c1 | 4% | ? | 15% | ? | 18µM* | ?
O=C(Nc1nc(-c2ccco2)c(-c2ccco2)s1)c1c(F)cccc1Cl | ? | / | 0% | / | -5% | -29%
N#Cc1ccc(NC(=S)NC(=O)CCc2ccc(S(=O)(=O)N3CCOCC3)cc2)cc1 | -3% | 3% | 4% | 17% | ? | 13µM*
Cc1noc(C(C)C)c1C(=O)NCc1cccnc1OC1CCCC1 | 11% | / | / | / | / | /
COc1ccccc1N1CCN(c2ccc([N+](=O)[O-])cc2Cl)CC1 | -3% | -8% | ? | 30%[10 µM] | 12µM* | 15µM*
CC(OC(=O)c1cc(C2CC2)nn1-c1ccccc1)C(=O)Nc1ccc2c(c1)OCCO2 (stereo not drawn) | -13% | / | / | / | / | /
CCc1ccc2[nH]c3nc(SCCN4CCOCC4)nnc3c2c1 | -2% | 4% | 26µM* | ? | 23µM* | ?
CCOC(=O)c1cnc(SCc2nc(-c3cccc(C)c3)oc2C)nc1N | 7% | / | / | / | / | /
COc1ccc(-c2c(C)oc3c(C)c(OCCN4CCCCC4)ccc3c2=O)cc1 | -2% | / | / | / | / | /
CC(=O)OCON[N+]([O-])=NC1CCCCC1 | / | 3% | / | 14% | / | /
CC(Cc1cnccn1)Nc1ccc(-c2nc(-c3cccc(Cl)c3)no2)cn1 (stereo not drawn) | 54% | / | / | / | / | /
CN(CC(=O)Nc1cccc(F)c1)C(=O)c1cc(S(=O)(=O)N2CCN(c3ccccc3)CC2)ccc1Cl | 138% | / | ? | / | 13µM* | 16µM*
COc1cc2c(cc1OC)C(c1oc(-c3ccc(-c4cc(Cl)ccc4Cl)o3)cc1C)=NCC2 | / | / | / | / | 0.35µM* | 1µM*
Cc1cccc(C(=O)NC(c2cccnc2)c2ccc(C)c(C)c2)c1 (stereo not drawn) | -4% | / | / | / | / | /
c1cncc(CNc2ncnc3ccc(-c4ccc5c(c4)OCO5)cc23)c1 | -10% | / | 6% | / | / | /
CCCCN(CCCC)S(=O)(=O)c1ccc(C(=O)Nc2nnc(CSC)o2)cc1 | 0%[57.4 µM] | 0.89µM* | -3% | 0.32µM* | 9.2µM* | 15µM*
Cc1nc(C(=O)NC2CCCCC2)sc1C1(C)CC(c2cccc([N+](=O)[O-])c2)=NO1 (stereo not drawn) | 13% | -8% | ? | ? | 23µM* | ?
Cc1ccc(/C=C/c2ccc(=O)n(Cc3ccccc3Cl)n2)cc1 | 0% | -7% | ? | -2% | 26µM* | 16µM*
Cc1ccc(S(=O)(=O)N2CCOCC2)cc1NC(=O)Cn1nnc(-c2ccccc2)n1 | -2% | / | / | / | -23% | -19%
CC1CCN(c2c(NCc3ccc(C(=O)N4CCN(C5CCCCC5)CC4)cc3)c(=O)c2=O)CC1 | -29% | -5% | 16% | 22% | -16% | -19%

Screening results deposited in PubChem by National Center for Advancing Translational Sciences (NCATS).
